Measurements: PubChem BioAssay (NCI)
About 83,000 compounds went through this panel and 20% of them were active in at least one assay; those are over-represented in the sample as a whole.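 Each cell line was grown in a 96-well plate and treated with one concentration of compound for 48 hours. Values below 10 were considered active.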 Values without a mark were called inactive. Activity calls are given as the source filed them.

Legend:
Assay in all cases: NCI-60 one-dose screen, 48 h (100 = growth as untreated, 0 = no growth, -100 = all killed)
[1] = tested on: HCT-15 colon; details: 10 µM unless noted
[2] = tested on: HT29 colon; details: 10 µM unless noted
[3] = tested on: SNB-75 CNS; details: 10 µM unless noted
[4] = tested on: SNB-19 CNS; details: 10 µM unless noted
[5] = tested on: U251 CNS; details: 10 µM unless noted
[6] = tested on: PC-3 prostate; details: 10 µM unless noted
[7] = tested on: SK-MEL-5 melanoma; details: 10 µM unless noted
[8] = tested on: UACC-62 melanoma; details: 10 µM unless noted
[9] = tested on: LOX IMVI melanoma; details: 10 µM
[10] = tested on: SK-MEL-28 melanoma; details: 10 µM unless noted
[11] = tested on: SK-MEL-2 melanoma; details: 10 µM unless noted
[12] = tested on: SN12C renal; details: 10 µM unless noted
[13] = tested on: TK-10 renal; details: 10 µM unless noted
[14] = tested on: ACHN renal; details: 10 µM unless noted
[15] = tested on: CAKI-1 renal; details: 10 µM unless noted
[16] = tested on: A498 renal; details: 10 µM unless noted
[17] = tested on: CCRF-CEM leukemia; details: 10 µM unless noted
[18] = tested on: MOLT-4 leukemia; details: 10 µM unless noted
[19] = tested on: EKVX NSCLC; details: 10 µM unless noted
[20] = tested on: UO-31 renal; details: 10 µM unless noted

SMILES	growth [1] [%]	growth [2] [%]	growth [3] [%]	growth [4] [%]	growth [5] [%]	growth [6] [%]	growth [7] [%]	growth [8]	growth [9] [%]	growth [10] [%]	growth [11] [%]	growth [12] [%]	growth [13] [%]	growth [14] [%]	growth [15]	growth [16] [%]	growth [17] [%]	growth [18]	growth [19] [%]	growth [20] [%]
COC1OC(C(COC(C)=O)OC(C)=O)C(OC(C)=O)C(OC(C)=O)C1OC(C)=O (stereo not drawn)	92.5	105	97.6	99.4	101	107	106	110%	103	105	113	107	107	95.3	96.2%	125	104	93.5%		
O=C(O)Cc1cccc2ccccc12	102	105	82.2	116	95.1	106	118	110%	97	121		121	102	103	94.6%	106		9.03% (active)	101	93.6
NC(=S)N/N=C/c1ccc(OC(=O)COc2ccc(Cl)cc2)cn1	70.6	79.3	44.9	72.9	32.6	64.3	30.7	8.53% (active)	23.8	76.5	62.8	28.2	74.9	12.5	0.332% (active)	57.3	18.6	16.5%		
C#CCSc1nnnn1-c1ccccc1	54.1	96	73.2	97.5	36.7	89.4	91.1	101%	95.1	100		88	80.4	70.2	78.5%	40	83.9			91.1
CC(C)C(C)(C)C(=O)C(C)(C)C(C)(C)C	96.9	98.1	109	102	92.9	98.8	101	102%	93.3	104	99.9	98.2	96.2	99.3	104%	83.9	107	110%		
O=Cc1ccc(Cl)c(Cl)c1	110	106	88.4	111	104	94.6	110	102%	95	107		110	98	103	111%	83.3	97.8	106%	109	80.1
Cc1ccc(NC(=O)c2ccccc2Cl)cc1	95.3	107	95.3	99	118	89.6	107	98.6%	101	108		101	115	103	107%	79.2	85		105	97
CC(=O)c1ccc(C)cc1	113	111	90.1	109	108	106	105	105%	108	104		103	105	109	109%	94.5	108	107%	98.5	75.7
Cc1nc(O)cc(=O)[nH]1	119	108	97.1	109	118	97	109	113%	108	110		109	107	107	109%	96.2	106	103%	108	72.8
CN(C)c1ccc(O)c2c1CC1CC3C(N(C)C)C(=O)C(C(N)=O)=C(O)C3(O)C(=O)C1=C2O (stereo not drawn)	25.4	57.5	55.8	55.5	25.7	34.6	25.6	29%	29.3	47.4	17.6	35.6		35.5	-3.07% (active)	26.2	44.9	79.1%		23.6
CCOC(=O)CO	115	107	94.1	105	110	101	107	103%	107	114		104	109	109	96.5%	97	102	86.4%	95.6	72.8
CC(CCC#N)(CCC#N)C(=O)c1ccccc1	100	103	96.7	102	109	87.8	109	104%	100	119		102	106	114	112%	89.9	93.3	97.8%	115	77.1
O=S1(=O)c2ccccc2Oc2ccccc21	101	99.6	80.5	104	94	92.7	108	102%	102	99.4	100	96.8	101	99.7	92.9%	99.7	127	111%		
O=C(CCl)Oc1ccc([N+](=O)[O-])cc1	110	119	91.2	115	106	89.9	103	114%	98.1	114		116	109	109	124%	133	95.9	105%	112	60.8
Cc1cc(CO)c(O)c(CO)c1	102	95.4	64.4	114	98.8	101	108	104%	90.7	108		111	97.1	103	96.8%	95.5		21.4%	106	90.9
CCOC(=O)C(C#N)=C1CCN(C)CC1	99.5	113	102	101	104	87.7	111	103%	109	134		97	108	97.9	92.4%	100	99.2	58.5%	112	87.5
N#CCCN1C(=O)CCC1C(=O)O (stereo not drawn)	97.8	89.8	103	101	101	90.9	110	105%	120	124		106	103	101	102%	98.9	108	-26.9% (active)	112	101
